Measured values from PubChem BioAssay (NCI).
About 79,000 compounds went through this panel and 15% of them were active in at least one assay; those are over-represented in the sample as a whole. Active and inactive are the calls of the source. Rule as the data show it: active = growth inhibition above about 70%; inactive = the rest.

Key:
[1] = NCI Yeast Anticancer Drug Screen. Data for the rad52 strain (AID 147);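 also: 0% = growth of vehicle-treated control cultures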; settings: S. cerevisiae rad52 mutant growth inhibition, active compounds read high
Procedure, shortened: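 Compounds are applied to a genetically defined yeast strain lacking normal DNA damage repair, and inhibition of growth is expressed relative to cultures given vehicle only.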

[2] = NCI Yeast Anticancer Drug Screen. Data for the wt1 strain (AID 149);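 also: 0% = growth of vehicle-treated wt1 cultures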; settings: S. cerevisiae wt1 strain (SPY 50644) growth inhibition, active compounds read high
Procedure, shortened: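 Readout: yeast growth inhibition, normalised to vehicle controls, in the wt1 strain exposed to test compounds.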

[3] = NCI Yeast Anticancer Drug Screen. Data for the rad50EPP+ strain (AID 151);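 also: 0% = growth of vehicle-treated control cultures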; settings: S. cerevisiae rad50 mutant strain, active compounds read high
Procedure, shortened: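 Compounds were applied to the rad50EPP+ yeast strain, which bears a defined DNA repair alteration, and growth inhibition was determined relative to vehicle-treated cultures.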

[4] = NCI Yeast Anticancer Drug Screen. Data for the mgt1 strain (AID 153); settings: S. cerevisiae mgt1 mutant growth inhibition, active compounds read high
Procedure, shortened: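 Strain: mgt1 yeast, one of a set carrying defined DNA damage repair or cell cycle control alterations. Compound-treated growth compared with vehicle.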

[5] = NCI Yeast Anticancer Drug Screen. Data for the rad50 strain (AID 155);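 also: 0% = growth of vehicle-only cultures of the same strain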; settings: S. cerevisiae rad50 strain growth inhibition, active compounds read high
Procedure, shortened: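 Compounds were tested on a yeast strain with an engineered DNA damage repair alteration; the reported value is growth inhibition normalised to vehicle treatment.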

[6] = NCI Yeast Anticancer Drug Screen. Data for the mec2-1 strain (AID 157); settings: S. cerevisiae mec2-1 strain, active compounds read high
Procedure, shortened: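 Strain: mec2-1 (DNA repair/cell cycle alteration). Compound exposure, then growth measured; inhibition expressed relative to vehicle.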

[7] = NCI Yeast Anticancer Drug Screen. Data for the rad14 strain (AID 159);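 also: 0% = growth of vehicle-treated control cultures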; settings: S. cerevisiae rad14 strain growth inhibition, active compounds read high
Procedure, shortened: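 Compound-treated yeast with a defined DNA-repair lesion; growth inhibition normalised to vehicle-treated cultures.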

[8] = NCI Yeast Anticancer Drug Screen. Data for the sgs1 mgt1 strain (AID 161);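 also: 0% = growth of cultures given vehicle only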; settings: S. cerevisiae sgs1 mgt1 strain, active compounds read high
Procedure, shortened: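 Inhibition of yeast growth, normalised to vehicle-treated controls, is reported for a strain bearing genetic alterations in DNA damage repair.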

[9] = NCI Yeast Anticancer Drug Screen. Data for the CLN2oe strain (AID 163);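 also: 0% = growth of vehicle-only control cultures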; settings: S. cerevisiae CLN2oe strain, active compounds read high
Procedure, shortened: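 Growth of a genetically modified yeast strain is measured after compound exposure and compared with cultures given vehicle alone.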

[10] = NCI Yeast Anticancer Drug Screen. Data for the cln2 rad14 strain (AID 165);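 also: 0% = growth equal to vehicle treated cultures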; settings: S. cerevisiae cln2 rad14 strain, active compounds read high
Procedure, shortened: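 Compounds are applied to the cln2 rad14 yeast strain, and growth is then compared with that of vehicle-treated cultures to give inhibition.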

[11] = NCI Yeast Anticancer Drug Screen. Data for the bub3 strain (AID 167); settings: S. cerevisiae bub3 mutant strain, active compounds read high
Procedure, shortened: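 Growth of a checkpoint-deficient yeast mutant is measured after compound exposure. Values represent inhibition relative to vehicle.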

[12] = NCI Yeast Anticancer Drug Screen. Data for the wt2 strain (AID 169);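 also: 0% = growth of vehicle-treated yeast cultures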; settings: S. cerevisiae wt2 strain growth inhibition, active compounds read high
Procedure, shortened: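 This strain belongs to a panel of yeast strains with defined genetic alterations in DNA damage repair or cell cycle control. Compounds are applied, and growth inhibition is measured against vehicle-treated cultures.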

[13] = NCI Yeast Anticancer Drug Screen. Data for the mlh1 strain (AID 171);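 also: 0% = growth of vehicle-treated control cultures of the same strain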; settings: S. cerevisiae mlh1 strain growth inhibition, active compounds read high
Procedure, shortened: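 Growth of the mutant yeast strain after compound exposure, expressed as inhibition relative to vehicle-only controls.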

[14] = NCI Yeast Anticancer Drug Screen. Data for the sgs1 strain (AID 173);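 also: 0% = growth of vehicle-only control cultures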; settings: S. cerevisiae sgs1 mutant, active compounds read high
Procedure, shortened: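 Growth of a yeast strain bearing a defined genetic alteration is measured after compound treatment. Inhibition is expressed relative to vehicle-only controls.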

[15] = NCI Yeast Anticancer Drug Screen. Data for the mlh1 rad18 strain (AID 175); settings: S. cerevisiae mlh1 rad18 strain growth inhibition, active compounds read high
Procedure, shortened: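 Read-out is yeast growth inhibition, calculated against vehicle-only controls. The compound was applied to a strain engineered with DNA damage repair alterations.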

[16] = NCI Yeast Anticancer Drug Screen. Data for the rad18 strain (AID 177); settings: S. cerevisiae rad18 mutant growth inhibition, active compounds read high
Procedure, shortened: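 Growth of the mutant yeast strain after compound exposure, normalised to vehicle-only cultures.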

[17] = at 5.0 µM (retest, dose inferred, filed as 0.5)
[18] = at 50.0 µM (retest, dose inferred, filed as 5.0)

Measured: growth inhibition

CCCCCCCCCCCCCCCCP(=O)(O)OCC(N)C(=O)O (stereo not drawn)
active: [1]; at 100.0 µM 95% | [2]; at 100.0 µM 97% | [4]; at 100.0 µM 97% | [5]; at 100.0 µM 96% | [6]; at 100.0 µM 96% | [7]; at 100.0 µM 93% | [8]; at 50.0 µM 93.5% | [13]; at 100.0 µM 96% | [14]; at 100.0 µM 95% | [15]; at 50.0 µM 73.9% | [16]; at 100.0 µM 97%
inactive: [1]; at 1.2 µM -5% | [1]; at 3.7 µM -40% | [1]; at 11.0 µM -38% | [1]; at 33.0 µM -15% | [2]; at 1.2 µM -38% | [2]; at 3.7 µM -46% | [2]; at 11.0 µM -46% | [2]; at 33.0 µM -31% | [3]; at 1.2 µM 0% | [3]; at 3.7 µM -5% | [3]; at 11.0 µM 5% | [3]; at 33.0 µM 20% | [3]; at 100.0 µM 69% | [4]; at 1.2 µM 15% | [4]; at 3.7 µM 21% | [4]; at 11.0 µM 7% | [4]; at 33.0 µM 43% | [5]; at 1.2 µM -14% | [5]; at 3.7 µM -14% | [5]; [17] -19% | [5]; at 11.0 µM -39% | [5]; at 33.0 µM 6% | [5]; [18] 46% | [5]; at 50.0 µM 66.9% | [6]; at 1.2 µM -22% | [6]; at 3.7 µM -24% | [6]; [17] -11% | [6]; at 11.0 µM -25% | [6]; at 33.0 µM -20% | [6]; [18] 3% | [6]; at 50.0 µM 58.8% | [7]; at 1.2 µM -67% | [7]; at 3.7 µM -61% | [7]; at 11.0 µM -55% | [7]; at 33.0 µM -47% | [8]; [17] -11% | [8]; [18] 39% | [9]; at 1.2 µM 1% | [9]; at 3.7 µM -3% | [9]; at 11.0 µM 0% | [9]; at 33.0 µM -6% | [9]; at 100.0 µM -8% | [10]; [17] 23% | [10]; [18] 7% | [10]; at 50.0 µM 60.9% | [11]; at 1.2 µM -1% | [11]; at 3.7 µM 1% | [11]; [17] -9% | [11]; at 11.0 µM 0% | [11]; at 33.0 µM -1% | [11]; [18] -8% | [11]; at 50.0 µM 60.1% | [11]; at 100.0 µM -13% | [12]; at 1.2 µM -1% | [12]; at 3.7 µM -2% | [12]; at 11.0 µM -4% | [12]; at 33.0 µM -2% | [12]; at 100.0 µM -3% | [13]; at 1.2 µM -18% | [13]; at 3.7 µM -26% | [13]; at 11.0 µM -53% | [13]; at 33.0 µM 20% | [14]; at 1.2 µM -31% | [14]; at 3.7 µM -58% | [14]; at 11.0 µM -44% | [14]; at 33.0 µM 18% | [15]; [17] -34% | [15]; [18] 29% | [16]; at 1.2 µM -3% | [16]; at 3.7 µM -8% | [16]; at 11.0 µM -10% | [16]; at 33.0 µM 14%

Nc1nc(N)c2c(Cl)c(CNc3ccc(C(=O)NC(CC(=O)O)C(=O)O)cc3)ccc2n1 (stereo not drawn)
inactive: [1]; at 1.2 µM 40% | [1]; at 3.7 µM 35% | [1]; at 11.0 µM 52% | [2]; at 1.2 µM 19% | [2]; at 3.7 µM 15% | [2]; at 11.0 µM 17% | [2]; at 33.0 µM 42% | [3]; at 1.2 µM 10% | [3]; at 3.7 µM 6% | [3]; at 11.0 µM 13% | [3]; at 33.0 µM 17% | [3]; at 100.0 µM 41% | [4]; at 1.2 µM 6% | [4]; at 3.7 µM -3% | [4]; at 11.0 µM -2% | [4]; at 33.0 µM 30% | [4]; at 100.0 µM 55% | [5]; at 1.2 µM 12% | [5]; at 3.7 µM 18% | [5]; [17] 8% | [5]; at 11.0 µM 14% | [5]; at 33.0 µM 65% | [5]; [18] 47% | [6]; at 1.2 µM 14% | [6]; at 3.7 µM 28%
active: [1]; at 33.0 µM 80% | [1]; at 100.0 µM 91% | [2]; at 100.0 µM 74% | [5]; at 50.0 µM 77.5% | [5]; at 100.0 µM 80%
